The record followed here is the supplement of paper PMC10849652.

Targets with a hit are over-represented here; the source holds about 8,800 in all. About 0.5% of all pairs of compound and target were hits. Values without a mark were called inactive.

UniProt Q96II8, sequence (Q96II8 whole entry, looked up): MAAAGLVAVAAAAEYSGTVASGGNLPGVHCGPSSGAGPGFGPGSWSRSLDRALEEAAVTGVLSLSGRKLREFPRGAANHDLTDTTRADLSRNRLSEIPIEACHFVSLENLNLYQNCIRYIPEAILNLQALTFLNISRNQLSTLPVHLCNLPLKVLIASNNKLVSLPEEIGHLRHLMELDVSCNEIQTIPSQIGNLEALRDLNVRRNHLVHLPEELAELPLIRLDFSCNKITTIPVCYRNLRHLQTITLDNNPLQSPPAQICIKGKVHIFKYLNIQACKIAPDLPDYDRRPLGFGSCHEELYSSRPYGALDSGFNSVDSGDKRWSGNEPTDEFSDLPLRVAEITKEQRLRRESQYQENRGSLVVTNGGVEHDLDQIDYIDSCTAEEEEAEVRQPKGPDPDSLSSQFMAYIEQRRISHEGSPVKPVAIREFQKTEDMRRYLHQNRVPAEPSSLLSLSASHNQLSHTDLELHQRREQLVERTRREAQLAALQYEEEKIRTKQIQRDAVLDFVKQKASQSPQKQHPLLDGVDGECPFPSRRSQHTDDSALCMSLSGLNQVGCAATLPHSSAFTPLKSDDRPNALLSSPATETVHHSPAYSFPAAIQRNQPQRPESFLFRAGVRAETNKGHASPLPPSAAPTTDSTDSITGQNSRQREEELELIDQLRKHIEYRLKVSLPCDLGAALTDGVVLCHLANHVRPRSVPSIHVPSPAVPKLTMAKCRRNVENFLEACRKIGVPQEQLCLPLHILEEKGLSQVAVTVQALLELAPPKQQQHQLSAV
UniProt Q9UFC0, sequence (Q9UFC0 whole entry, looked up): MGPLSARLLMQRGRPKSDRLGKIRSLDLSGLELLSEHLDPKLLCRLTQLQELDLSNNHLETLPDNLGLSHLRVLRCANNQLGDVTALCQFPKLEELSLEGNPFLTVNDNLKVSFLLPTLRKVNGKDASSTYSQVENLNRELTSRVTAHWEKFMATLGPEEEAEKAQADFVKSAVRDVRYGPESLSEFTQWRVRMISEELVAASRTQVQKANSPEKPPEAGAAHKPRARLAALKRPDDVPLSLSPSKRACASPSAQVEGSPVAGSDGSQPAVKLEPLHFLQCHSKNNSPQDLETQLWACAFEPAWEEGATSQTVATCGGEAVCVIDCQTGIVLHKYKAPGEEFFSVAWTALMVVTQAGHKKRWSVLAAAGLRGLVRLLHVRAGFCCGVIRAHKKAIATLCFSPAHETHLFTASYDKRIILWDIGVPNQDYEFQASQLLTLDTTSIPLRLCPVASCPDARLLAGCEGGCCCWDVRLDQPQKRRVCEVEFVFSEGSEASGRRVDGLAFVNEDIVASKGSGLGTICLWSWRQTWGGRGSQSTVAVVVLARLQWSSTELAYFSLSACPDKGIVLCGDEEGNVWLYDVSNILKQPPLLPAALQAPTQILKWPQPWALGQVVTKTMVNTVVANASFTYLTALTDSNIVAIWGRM
UniProt Q14693, sequence (Q14693 whole entry, looked up): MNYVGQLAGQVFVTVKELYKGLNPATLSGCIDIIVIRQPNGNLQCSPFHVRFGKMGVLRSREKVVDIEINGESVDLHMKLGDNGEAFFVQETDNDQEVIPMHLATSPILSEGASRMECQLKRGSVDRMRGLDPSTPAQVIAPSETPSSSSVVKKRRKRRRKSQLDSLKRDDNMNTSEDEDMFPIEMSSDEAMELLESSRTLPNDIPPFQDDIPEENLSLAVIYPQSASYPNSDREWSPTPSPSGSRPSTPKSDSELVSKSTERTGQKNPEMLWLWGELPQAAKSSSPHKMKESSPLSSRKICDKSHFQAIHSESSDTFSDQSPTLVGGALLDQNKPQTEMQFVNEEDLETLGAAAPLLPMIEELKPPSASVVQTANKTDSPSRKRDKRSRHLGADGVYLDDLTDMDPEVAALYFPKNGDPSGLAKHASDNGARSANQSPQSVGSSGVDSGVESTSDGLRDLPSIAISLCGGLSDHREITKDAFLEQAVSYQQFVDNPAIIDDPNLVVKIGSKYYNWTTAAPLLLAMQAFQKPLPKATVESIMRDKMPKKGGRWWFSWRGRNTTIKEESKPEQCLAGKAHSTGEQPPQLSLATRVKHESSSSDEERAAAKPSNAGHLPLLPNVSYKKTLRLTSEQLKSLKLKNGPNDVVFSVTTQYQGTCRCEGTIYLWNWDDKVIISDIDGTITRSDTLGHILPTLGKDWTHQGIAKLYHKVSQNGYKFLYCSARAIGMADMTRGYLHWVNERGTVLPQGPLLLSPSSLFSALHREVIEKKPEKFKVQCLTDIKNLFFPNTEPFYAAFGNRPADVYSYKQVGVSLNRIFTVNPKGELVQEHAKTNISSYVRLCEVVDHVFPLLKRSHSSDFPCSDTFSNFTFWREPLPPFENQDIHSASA
UniProt Q92615, sequence (Q92615 whole entry, looked up): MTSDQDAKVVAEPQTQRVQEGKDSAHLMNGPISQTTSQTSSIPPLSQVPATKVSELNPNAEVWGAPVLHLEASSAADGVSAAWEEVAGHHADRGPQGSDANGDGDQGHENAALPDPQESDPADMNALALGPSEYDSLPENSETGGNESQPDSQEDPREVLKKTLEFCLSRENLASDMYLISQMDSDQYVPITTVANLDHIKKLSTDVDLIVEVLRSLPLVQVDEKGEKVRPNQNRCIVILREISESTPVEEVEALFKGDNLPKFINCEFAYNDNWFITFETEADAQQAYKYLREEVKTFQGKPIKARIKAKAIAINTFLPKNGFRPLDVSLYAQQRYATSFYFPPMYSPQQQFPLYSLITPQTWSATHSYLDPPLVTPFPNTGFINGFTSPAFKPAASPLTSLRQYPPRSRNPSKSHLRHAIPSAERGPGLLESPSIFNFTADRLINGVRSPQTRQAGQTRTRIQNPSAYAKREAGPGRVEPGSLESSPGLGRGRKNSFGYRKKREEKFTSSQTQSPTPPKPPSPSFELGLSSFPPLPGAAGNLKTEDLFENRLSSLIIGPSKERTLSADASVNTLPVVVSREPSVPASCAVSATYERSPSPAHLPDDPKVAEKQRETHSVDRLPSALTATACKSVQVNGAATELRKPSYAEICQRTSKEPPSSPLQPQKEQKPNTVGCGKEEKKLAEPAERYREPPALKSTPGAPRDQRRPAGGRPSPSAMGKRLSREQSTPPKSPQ
UniProt Q14149, sequence (Q14149 whole entry, looked up): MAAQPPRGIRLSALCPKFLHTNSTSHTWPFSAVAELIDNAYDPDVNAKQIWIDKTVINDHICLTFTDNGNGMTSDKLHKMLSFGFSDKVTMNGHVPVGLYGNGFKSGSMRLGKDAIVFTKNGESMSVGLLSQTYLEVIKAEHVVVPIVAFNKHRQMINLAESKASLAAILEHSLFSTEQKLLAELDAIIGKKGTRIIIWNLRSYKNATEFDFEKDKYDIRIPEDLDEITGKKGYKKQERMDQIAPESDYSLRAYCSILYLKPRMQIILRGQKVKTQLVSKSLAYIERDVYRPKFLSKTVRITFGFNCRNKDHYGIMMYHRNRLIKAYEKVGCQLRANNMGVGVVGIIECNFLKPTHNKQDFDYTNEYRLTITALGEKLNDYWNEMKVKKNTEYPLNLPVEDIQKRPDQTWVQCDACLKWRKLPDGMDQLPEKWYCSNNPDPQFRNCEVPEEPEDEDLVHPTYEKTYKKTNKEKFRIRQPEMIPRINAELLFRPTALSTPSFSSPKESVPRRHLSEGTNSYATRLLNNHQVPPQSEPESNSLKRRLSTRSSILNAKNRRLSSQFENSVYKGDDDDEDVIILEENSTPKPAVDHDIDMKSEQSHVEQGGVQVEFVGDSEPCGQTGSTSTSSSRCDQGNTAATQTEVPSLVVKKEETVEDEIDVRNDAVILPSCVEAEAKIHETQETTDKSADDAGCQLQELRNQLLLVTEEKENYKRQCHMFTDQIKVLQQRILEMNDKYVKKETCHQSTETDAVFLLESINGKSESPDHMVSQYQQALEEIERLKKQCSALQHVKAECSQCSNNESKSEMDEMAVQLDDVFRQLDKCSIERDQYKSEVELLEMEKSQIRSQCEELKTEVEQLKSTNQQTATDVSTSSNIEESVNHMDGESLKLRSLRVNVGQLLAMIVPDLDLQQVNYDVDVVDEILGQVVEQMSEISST
UniProt Q16644, sequence (Q16644 whole entry, looked up): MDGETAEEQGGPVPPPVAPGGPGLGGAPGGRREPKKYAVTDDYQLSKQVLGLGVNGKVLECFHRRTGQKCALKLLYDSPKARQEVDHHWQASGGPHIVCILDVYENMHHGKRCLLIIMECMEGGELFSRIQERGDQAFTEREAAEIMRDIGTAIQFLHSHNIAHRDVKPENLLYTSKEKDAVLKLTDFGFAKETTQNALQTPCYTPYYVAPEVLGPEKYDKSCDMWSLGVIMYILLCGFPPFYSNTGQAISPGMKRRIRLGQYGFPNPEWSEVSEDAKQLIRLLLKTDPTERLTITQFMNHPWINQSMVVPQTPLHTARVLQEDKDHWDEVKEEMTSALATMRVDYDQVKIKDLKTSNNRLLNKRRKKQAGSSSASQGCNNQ
UniProt P53778, sequence (P53778 whole entry, looked up): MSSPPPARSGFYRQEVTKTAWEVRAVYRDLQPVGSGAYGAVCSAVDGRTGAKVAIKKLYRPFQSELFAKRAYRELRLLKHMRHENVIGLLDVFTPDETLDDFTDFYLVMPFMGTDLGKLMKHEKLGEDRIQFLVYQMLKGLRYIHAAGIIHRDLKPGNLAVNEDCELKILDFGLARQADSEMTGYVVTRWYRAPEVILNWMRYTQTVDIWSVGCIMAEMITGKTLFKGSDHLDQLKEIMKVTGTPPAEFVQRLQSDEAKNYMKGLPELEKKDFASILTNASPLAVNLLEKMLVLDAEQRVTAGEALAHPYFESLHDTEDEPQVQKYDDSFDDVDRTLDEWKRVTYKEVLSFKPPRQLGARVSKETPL
UniProt Q14657, sequence (Q14657 whole entry, looked up): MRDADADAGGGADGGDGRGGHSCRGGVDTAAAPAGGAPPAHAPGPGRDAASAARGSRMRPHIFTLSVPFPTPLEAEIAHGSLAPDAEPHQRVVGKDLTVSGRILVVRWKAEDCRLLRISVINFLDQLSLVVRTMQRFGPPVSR
UniProt Q13015, sequence (Q13015 whole entry, looked up): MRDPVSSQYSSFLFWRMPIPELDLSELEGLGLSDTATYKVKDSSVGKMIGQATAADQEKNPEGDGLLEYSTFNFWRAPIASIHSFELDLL

Compound in the first assay: C1=CC=C(C=C1)C2=NC(=C(N2)C3=CC=NC=C3)C4=CC(=C(C=C4)Cl)O
Nature of the assay: log2 fold change, soluble protein after heating vs DMSO (PISA); higher = thermal stabilisation; K562 lysate, 10 uM; active = over 0.2 and 3.5 SD of the protein, either way, in both replicates (recomputed). In outline: (§1)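 Dounce homogenisation of K562 pellets in PBS pH 7.4 with 1 mM MgCl2 produced a crude extract, used at 1 mg/mL protein. Exposure to 10 μM compound lasted 30 min, and aliquots were then heated for 3 min across 48°C-58°C, pooled and brought to 0.5% NP-40 at 4°C. The supernatant after 21,000xg for 90 min was quantified by TMTpro 16plex LC-MS/MS with channel sums equalised. Duplicate values are given as log-two fold change in thermal stability relative to solvent controls.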
As to KIF4A (UniProt O95239), the log2 fold change was 0.014.

Regarding MBLAC2 (UniProt Q68D91), the log2 fold change is 0.018.

Take MAP2K1 (UniProt Q02750): the log2 fold change was -0.006.

As to MIPEP (UniProt Q99797), the log2 fold change is -0.029.

For LARS (UniProt Q9P2J5), the log2 fold change is 0.016.

As to LSM8 (UniProt O95777), the log2 fold change is -0.026.

For the target MAP2K7 isoform 4 (UniProt O14733), the log2 fold change is 0.044.

Turning to MAPKAPK3 (UniProt Q16644), the log2 fold change is -0.01.

Regarding LARP4B (UniProt Q92615), the log2 fold change is -0.021.

In the case of MAPK6 (UniProt Q16659), the log2 fold change was 0.001.

Consider MAP11 (UniProt Q8WVR3), for which the log2 fold change is -0.004.

Take MICB, A0A140T979: the log2 fold change was 0.034.

On to LPCAT1 (UniProt Q8NF37), for which the log2 fold change is -0.09.

As for METTL7A (UniProt Q9H8H3), the log2 fold change is 0.048.

As for MAP4K4 isoform 3 (UniProt O95819), the log2 fold change is -0.093.

Regarding LLGL1 (UniProt Q15334), the log2 fold change was 0.001.

In the case of MAP3K4 (UniProt Q9Y6R4), the log2 fold change was 0.018.

Take KIF14 (UniProt Q15058): the log2 fold change is 0.01.

For the target LAGE3 (UniProt Q14657), the log2 fold change is -0.018.

For the target KMT2A isoform 3 (UniProt Q03164), the log2 fold change is -0.069.

For LUZP1 (UniProt Q86V48), the log2 fold change is -0.009.

MRPL15 (UniProt Q9P015): the log2 fold change was -0.017.

As for MPZL1 (UniProt O95297), the log2 fold change is 0.017.

As for MORC3 (UniProt Q14149), the log2 fold change was 0.034.

In the case of LYRM4 (UniProt Q9HD34), the log2 fold change is -0.011.

With MLLT11 (UniProt Q13015), the log2 fold change was -0.018.

With LRCH3 (UniProt Q96II8), the log2 fold change is 0.

For KNOP1 (UniProt Q1ED39), the log2 fold change is 0.008.

For MRPL46 (UniProt Q9H2W6), the log2 fold change was 0.023.

Regarding LPIN1 isoform 7 (UniProt Q14693), the log2 fold change is 0.011.

Regarding MAPK12 (UniProt P53778), the log2 fold change is 0.023.

Consider LSG1 (UniProt Q9H089), for which the log2 fold change is 0.

As for MBOAT2 (UniProt Q6ZWT7), the log2 fold change is -0.007.

MAPKAPK5 (UniProt Q8IW41): the log2 fold change was -0.024.

In the case of LRWD1 (UniProt Q9UFC0), the log2 fold change is 0.016.

Take MPI (UniProt P34949): the log2 fold change is 0.022.

Take MMS19 isoform 8 (UniProt Q96T76): the log2 fold change is 0.011.

As to MRPL19 (UniProt P49406), the log2 fold change was -0.032.

Compound in a further assay: C1=CC=C2C(=C1)C3=NNC4=CC=CC(=C43)C2=O
Described as above. In outline:
as §1
KIF4A (UniProt O95239): the log2 fold change was -0.033.

On to MBLAC2 (UniProt Q68D91), for which the log2 fold change is 0.065.

With MAP2K1 (UniProt Q02750), the log2 fold change is 0.188.

Consider MIPEP (UniProt Q99797), for which the log2 fold change was -0.008.

For the target LARS (UniProt Q9P2J5), the log2 fold change was -0.026.

On to LSM8 (UniProt O95777), for which the log2 fold change is 0.066.

Regarding MAP2K7 isoform 4 (UniProt O14733), the log2 fold change is 0.586 (active).

With MAPKAPK3 (UniProt Q16644), the log2 fold change was -0.034.

For LARP4B (UniProt Q92615), the log2 fold change is 0.033.

In the case of MAPK6 (UniProt Q16659), the log2 fold change was 0.069.

With MAP11 (UniProt Q8WVR3), the log2 fold change is 0.064.

Regarding MICB, A0A140T979, the log2 fold change was 0.046.

As to LPCAT1 (UniProt Q8NF37), the log2 fold change was -0.014.

As for METTL7A (UniProt Q9H8H3), the log2 fold change is -0.016.

For MAP4K4 isoform 3 (UniProt O95819), the log2 fold change was -0.077.

In the case of LLGL1 (UniProt Q15334), the log2 fold change was -0.112.

For MAP3K4 (UniProt Q9Y6R4), the log2 fold change was 0.105.

Take KIF14 (UniProt Q15058): the log2 fold change is -0.032.

Turning to LAGE3 (UniProt Q14657), the log2 fold change was 0.091.

Regarding KMT2A isoform 3 (UniProt Q03164), the log2 fold change is -0.004.

As to LUZP1 (UniProt Q86V48), the log2 fold change is 0.031.

For MRPL15 (UniProt Q9P015), the log2 fold change was 0.004.

MPZL1 (UniProt O95297): the log2 fold change was -0.005.

For the target MORC3 (UniProt Q14149), the log2 fold change was -0.033.

Consider LYRM4 (UniProt Q9HD34), for which the log2 fold change was -0.002.

For MLLT11 (UniProt Q13015), the log2 fold change was -0.054.

LRCH3 (UniProt Q96II8): the log2 fold change was -0.053.

As for KNOP1 (UniProt Q1ED39), the log2 fold change is 0.109.

For the target MRPL46 (UniProt Q9H2W6), the log2 fold change was 0.089.

Turning to LPIN1 isoform 7 (UniProt Q14693), the log2 fold change is -0.006.

For the target MAPK12 (UniProt P53778), the log2 fold change was 0.001.

In the case of LSG1 (UniProt Q9H089), the log2 fold change was -0.114.

As for MBOAT2 (UniProt Q6ZWT7), the log2 fold change is -0.076.

Turning to MAPKAPK5 (UniProt Q8IW41), the log2 fold change was 0.276 (active).

In the case of LRWD1 (UniProt Q9UFC0), the log2 fold change is -0.014.

MPI (UniProt P34949): the log2 fold change was -0.02.

As for MMS19 isoform 8 (UniProt Q96T76), the log2 fold change was -0.099.

As for MRPL19 (UniProt P49406), the log2 fold change is -0.019.
